# Whole data set: some 81,000 sequences, median “one-hybrid fitness for binding NBS DNA” near -0.1, cut for the highest 2% near 0.36. The list comes from a sample in which the highest values are over-represented; it also holds similar and randomly drawn sequences.
# B1: Caulobacter ParB omega fusion; a variant is named by its letters at X, in order, B8GW30 (parent)
# chain: MESVVVGEPGMSEGRRGLGRGLSALLGEVDAAPAQAPGEQLGGSREAPIEILQRNPDQPRRTFREEDLEDLSNSIREKGVLQPILVRPSPDTAGEYQIVAGERAWRAAQRAGLKTVPIMVRELDDLAVLEIGIIENVQRADLNVLEEALSYKVLMEKFERTQENIAQTIGKSXSHVANXMRLLXLPDEVQSYLVSGELTAXHARAIAAAADPVALAKQIIEGGLSVRETEALARKAPNLSAGKSKGGRPPRVKDTDTQALESDLSSVLGLDVSIDHRGSTGTLTITYATLEQLDDLCNRLTRGI
# Variants of: B1
# Test: one-hybrid fitness for binding NBS DNA (the Noc-binding site; scaled: cognate 1, non-cognate 0); higher = stronger binding
# Conditions: with NBS DNA site
# Summary of the method: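 In E. coli USO, a HIS3 reporter with its site placed 19 bp from the promoter was used to select Caulobacter ParB variants randomised at four specificity codons. Growth lasted 48 hours at 37°C on histidine-free M9 containing 0.1 mM IPTG and 5 mM 3-AT. Fitness was taken as the log change in variant-to-wild-type read ratio from Illumina sequencing of pre- and post-selection plasmids, rescaled between the non-cognate and cognate sites.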
row,Variant,one-hybrid fitness for binding NBS DNA
1,TKKF,≤ 0.2
2,TGPI,≤ 0.2
3,SSSR,≤ 0.2
4,GRQQ,≤ 0.2
5,PLWH,≤ 0.2
6,KPII,≤ 0.2
7,RDGI,≤ 0.2
8,NLSK,≤ 0.2
9,QAVQ,0.32
10,QAKQ,0.408
11,QAKH,0.541
12,QARQ,0.332
13,QAKS,0.618
14,QAKN,0.356
15,QAKD,≤ 0.2
16,QAVS,0.226
17,QAKP,≤ 0.2
18,CHHT,≤ 0.2
19,ELRT,≤ 0.2
20,KKAT,0.309
21,KKQP,≤ 0.2

row,Variant,one-hybrid fitness for binding NBS DNA
1,KKNN,≤ 0.2
2,KKYT,0.249
3,KKDT,≤ 0.2
4,KKRT,0.381
5,KKQT,0.393
6,KHQT,≤ 0.2
7,KKNT,0.425
8,YQVF,≤ 0.2
9,LPAV,≤ 0.2
10,QGMS,≤ 0.2
11,PQVE,≤ 0.2
12,PMPS,≤ 0.2
13,FPGC,≤ 0.2
14,QSDT,0.32
15,QFNT,≤ 0.2
16,QSND,≤ 0.2
17,QLDT,0.249
18,QPNT,≤ 0.2
19,QCNT,0.569
20,QINT,0.462
21,QIDT,≤ 0.2

row,Variant,one-hybrid fitness for binding NBS DNA
1,QLNT,0.45
2,QSNT,0.476
3,QLNN,≤ 0.2
4,QINH,≤ 0.2
5,MQSN,≤ 0.2
6,EVQG,≤ 0.2
7,AVQR,≤ 0.2
8,DELG,≤ 0.2
9,YHGF,≤ 0.2
10,ENKN,≤ 0.2
11,PKSC,≤ 0.2
12,EETG,≤ 0.2
13,PKIC,≤ 0.2
14,QCDT,0.369
15,QHNT,0.49
16,QAND,≤ 0.2
17,QFDT,≤ 0.2
18,QANT,0.462
19,QHNH,0.297
20,QADT,0.287
21,QPDT,≤ 0.2

row,Variant,one-hybrid fitness for binding NBS DNA
1,QHDT,0.344
2,SMIR,≤ 0.2
3,HYMR,≤ 0.2
4,SMAM,≤ 0.2
5,VWNK,≤ 0.2
6,TTMW,≤ 0.2
7,QTRN,0.543
8,QCRD,0.384
9,QSRD,0.219
10,QTRD,0.379
11,QTDN,≤ 0.2
12,QTYN,≤ 0.2
13,QTRP,0.401
14,QTYP,≤ 0.2
15,QTYD,≤ 0.2
16,QTDD,≤ 0.2
17,QPRD,≤ 0.2
18,AYPY,≤ 0.2
19,GIDC,≤ 0.2
20,TRKM,0.216
21,LSKY,≤ 0.2

# — a collection of fitness landscapes (doi:10.1016/j.celrep.2020.107928)
